Experimental data from PMC4336329 (PLoS ONE, 2015).
Hit rate of the full screen: of about 310,000 compounds, about 2,200 (0.71%) showed an effect of 50% or more. Effects have a minus sign here. For the sample, strong results were picked, then their nearest neighbours and some compounds at random.

target: human ether-à-go-go-related gene (hERG) potassium channel (human, UniProt Q12809); assay: primary screen, population patch clamp on CHO cells stably expressing hERG; higher = less effect of the substance
Sequence (Q12809 whole entry, looked up): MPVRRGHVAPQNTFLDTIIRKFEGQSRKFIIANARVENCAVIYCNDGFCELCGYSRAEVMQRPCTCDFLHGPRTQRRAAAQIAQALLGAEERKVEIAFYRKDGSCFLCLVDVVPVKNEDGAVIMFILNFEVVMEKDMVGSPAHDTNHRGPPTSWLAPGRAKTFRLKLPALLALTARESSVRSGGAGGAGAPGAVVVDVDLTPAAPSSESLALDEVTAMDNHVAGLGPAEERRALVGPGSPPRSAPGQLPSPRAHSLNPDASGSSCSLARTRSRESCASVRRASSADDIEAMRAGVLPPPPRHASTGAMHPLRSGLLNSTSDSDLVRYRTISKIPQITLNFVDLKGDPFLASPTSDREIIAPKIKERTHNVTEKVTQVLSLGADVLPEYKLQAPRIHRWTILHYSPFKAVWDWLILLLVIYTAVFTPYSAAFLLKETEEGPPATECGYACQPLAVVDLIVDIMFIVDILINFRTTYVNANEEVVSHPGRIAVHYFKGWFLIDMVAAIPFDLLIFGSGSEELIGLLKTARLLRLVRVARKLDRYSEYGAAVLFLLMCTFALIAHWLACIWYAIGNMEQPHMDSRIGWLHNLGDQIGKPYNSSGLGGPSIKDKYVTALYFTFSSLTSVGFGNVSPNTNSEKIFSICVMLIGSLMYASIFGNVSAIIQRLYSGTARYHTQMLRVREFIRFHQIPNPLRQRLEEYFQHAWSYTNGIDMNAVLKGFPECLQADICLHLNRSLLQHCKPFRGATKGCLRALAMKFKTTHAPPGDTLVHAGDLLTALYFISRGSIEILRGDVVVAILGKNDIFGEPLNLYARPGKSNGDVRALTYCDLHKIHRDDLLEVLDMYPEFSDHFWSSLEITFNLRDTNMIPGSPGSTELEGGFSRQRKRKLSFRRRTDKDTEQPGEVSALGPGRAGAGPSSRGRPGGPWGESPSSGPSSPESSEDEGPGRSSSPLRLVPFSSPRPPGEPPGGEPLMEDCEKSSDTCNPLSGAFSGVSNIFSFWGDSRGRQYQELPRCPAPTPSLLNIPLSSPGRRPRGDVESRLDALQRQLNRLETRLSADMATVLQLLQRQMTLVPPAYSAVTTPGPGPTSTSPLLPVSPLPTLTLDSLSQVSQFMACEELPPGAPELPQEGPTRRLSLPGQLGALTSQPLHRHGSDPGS

SMILES | hERG current change (%, negative = inhibition) at 1uM
COc1ccccc1OCC(=O)Nc1ccccc1C(=O)NC1CC1 | 1.98%
NC(=O)c1ccccc1NC(=O)CN1CCN(Cc2ccc(Cl)cc2Cl)CC1 | -75.8%
CC(C)(C)c1ccc(OCCCC(=O)N2CCOCC2)cc1 | -2.13%
CCCOc1ccc(/C=c2\sc3nc(-c4ccco4)nn3c2=O)cc1OCC | 5.32%
CCOC(=O)C1(Cc2cccc(OC)c2)CCN(Cc2cccnc2)CC1 | 11.5%
CC(C)CN1CCN(Cc2cccn2-c2ccccn2)CC1CCO (stereo not shown) | -18.8%
O=C(CSc1ncn[nH]1)c1cccc([N+](=O)[O-])c1 | 11.5%
CCOc1ccc2nc(N3CCC(C(=O)N4CCC5(CC4)OCCO5)CC3)sc2c1 | 6.77%
CCc1cc2c(=O)c(-c3nc4ccccc4n3C)c(CCCC(=O)O)oc2cc1OC(=O)C(C)(C)C | 14.8%
O=C(Nc1cccc(-c2cccc(F)c2)c1)C1CCN(C2CCOCC2)CC1 | -67.8%
Cc1csc(N2CCCC2c2nc3cc(C(F)(F)F)ccc3n2CCOCCO)n1 (stereo not shown) | -62.8%
Cc1ccc2oc(C(=O)Nc3ccc(S(=O)(=O)Nc4onc(C)c4C)cc3)cc(=O)c2c1 | 15.4%
O=C(COC(=O)c1ncc(Cl)c(Cl)c1Cl)NC1CCS(=O)(=O)C1 (stereo not shown) | -1.03%
Cc1nc2sc(C(c3cccs3)N3CCN(c4ccccc4)CC3)c(O)n2n1 (stereo not shown) | 5.92%
Cc1ccc(/C=C2/C(=O)NC(=O)N(CCc3ccc(F)cc3)C2=O)o1 | 2.54%
O=C(COc1ccc(S(=O)(=O)N2CCOCC2)cc1)Nc1cccc([N+](=O)[O-])c1 | 9.62%
O=C(NNC(=O)c1cccs1)c1ccccc1 | 5.51%
CCOc1ccc(NC(=O)CN2CCN(CC(=O)Nc3ccc(F)c(F)c3)CC2)cc1 | -87.9%
O=C(CSc1nnc(-c2ccco2)n1Cc1ccccc1)c1ccccc1 | 8.89%
COc1ccc(CN2[C@@H](CC(C)=O)c3ccc(/C=C/C(C)=O)cc3S2(=O)=O)cc1 | -0.639%
N=c1c(C(=O)NCC2CCCO2)cc2c(=O)n3ccccc3nc2n1Cc1ccc(Cl)cc1 (stereo not shown) | -81.9%
O=C(Nc1cc(C(F)(F)F)ccc1Cl)C(NCc1ccccc1)c1ccccc1 (stereo not shown) | 15.6%
CC(Nc1nc(N2CCCCC2)nc2ccccc12)c1ccccc1 (stereo not shown) | -14.4%
O=S(=O)(Nc1cc(F)ccc1F)c1cccc2nonc12 | -61%
COc1ccc(N2CCc3c(C)nc4c(OC)cc(OC)cc4c32)c(OC)c1 | -47.6%
OCC1(CCc2ccccc2)CCN(Cc2ccc3nsnc3c2)CC1 | -69.1%
CN(C(=O)CSc1nc2ccc(Br)cc2c(=O)n1Cc1ccco1)C1CCS(=O)(=O)C1 (stereo not shown) | -83.1%
CCOC(=O)c1ccc(NC(=S)N(CCCN2CCN(CC)CC2)Cc2ccco2)cc1 | -45.4%
